Results filed as inconclusive are left out. A number with no mark means an inactive call. Calls come from the whole dose curve; as a rule, active = well fitted cell-killing curve with a large enough effect; inconclusive = small, poorly fitted or top-dose-only effect; inactive = flat fitted curve, though single readings scatter.

This assay can be described thus: Cell Viability - LYMP2-009 (AID 968).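 Note: cells exposed to compound for 24 h at 37 °C; 0% = DMSO alone and the full-kill end = tetraoctylammonium bromide at 92 µM; nearly all actives have a fitted effect of over 55% in size.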 To be noted: LYMP2-009 lymphoblastoid cell viability; series mostly up to 92.2 µM; activity change, negative = viability loss: at the top concentration. The text has this: NIH Chemical Genomics Center [NCGC]
NIH Molecular Libraries Screening Centers Network [MLSCN]
National Institutes of Environmental Health Sciences [NIEHS]
National Toxicology Program [NTP]
We have developed a 1536-well cell-based assay for quantitative high throughput screening (qHTS) against a number of cell lines to determine in vitro cytotoxicity of small molecules. This particular assay uses a human lymphoblastoid cell line (LYMP2-009) purchased from Coriell Institute for Medical Research.
NCGC Assay Protocol Summary:
The CellTiter-Glo luminescent cell viability assay (Promega) is a homogeneous method to measure the number of viable cells in culture. The end point readout of this assay is based on quantitation of intracellular ATP, an indicator of metabolic activity, using the luciferase reaction. Luciferase catalyzes the oxidation of beetle Luciferin to oxyluciferin and light in the presence of ATP. The luminescent signal is proportional to amount of ATP present.
Using the CellTiter-Glo luminescent cell viability assay, the amount of cellular ATP was measured in the lymphoblastoid cell line with complete culture medium following compound treatment for 24 hours. The assay was performed in opaque white Kalypsys 1536-well plates. In the screen, tetraoctylammonium bromide was used as positive control. Library compounds were measured for their ability to cause acute toxicity in the cell line, as reflected by a decrease in intracellular ATP levels, in a concentration-dependent manner. […] AC50 values were determined from concentration-response data modeled with the standard Hill equation.
qHTS protocol for CellTiter Glo lymphoblastoid cellular assay
[Step] [Parameter] [Value] [Description]
1. Reagent; 5 uL; 2500 lymphoblastoid cells/well
2. Time; 5 hr; 37 C incubation
4. Controls; 23 nL; Tetraoctylammonium bromide 6.4pM to 92 uM
5. Time; 24 hr; 37 C incubation
6. Reagent; 5 uL; CellTiter Glo reagent
7. Time; 30 min; Room Temperature
8. Detection; Luminescence; Viewlux plate reader
Keywords: cell viability, cytotoxicity, lymphoblastoid cell line, luminescence, NTPHTS, NTPHTS_NCGC, NIEHS, DSSTox, MLSMR, MLSCN, NIH Roadmap, qHTS, NCGC
For `O=[N+]([O-])c1cccc(C(F)(F)F)c1`, the “activity change, negative = viability loss” value is -9.11%.

For `CCN(CC)c1cccc(O)c1`, the “activity change, negative = viability loss” value is 1.73%.

`CCCCC(=O)N(C)C`: the “activity change, negative = viability loss” value is -2.78%.

With `Cc1ccccc1C=O`, the “activity change, negative = viability loss” value is -3.49%.

For the compound `CC(O)COC(C)(C)C` (stereo not given), the “activity change, negative = viability loss” value is 5.71%.

On to `CCCCCCCCC/C=C/CC1CC(=O)OC1=O` (stereo not given), for which the “activity change, negative = viability loss” value is -8.44%.

As to `O=C(O)c1ccc(Cl)c(Cl)c1`, the “activity change, negative = viability loss” value was -1.01%.

For the compound `Cc1ccco1`, the “activity change, negative = viability loss” value is -2.11%.

Take `CNc1ccc([N+](=O)[O-])cc1`: the “activity change, negative = viability loss” value is -10.1%.

For `O=Cc1ccc(CO)o1`, the “activity change, negative = viability loss” value was -0.0371%.

Regarding `Cc1cc(C2(c3cc(C)c(O)cc3C)OS(=O)(=O)c3ccccc32)c(C)cc1O`, the “activity change, negative = viability loss” value is -20.8%.

For `CCc1ccccc1`, the “activity change, negative = viability loss” value is -7.81%.

Consider `CC(N)CN` (stereo not given), for which the “activity change, negative = viability loss” value is -0.64%.

On to `CCOC(=O)C(C)C(C)=O` (stereo not given), for which the “activity change, negative = viability loss” value is -4.53%.

With `CCOc1ccccc1N`, the “activity change, negative = viability loss” value is -0.0528%.

For the compound `O=Cc1ccccc1Cl`, the “activity change, negative = viability loss” value is -0.408%.

With `COc1ccccc1[N+](=O)[O-]`, the “activity change, negative = viability loss” value was 7.27%.

As to `CC(C=O)Cc1ccc(C(C)(C)C)cc1` (stereo not given), the “activity change, negative = viability loss” value is -15.7%.

As for `O=[N+]([O-])c1ccccc1CCO`, the “activity change, negative = viability loss” value was -1.96%.

In the case of `CNC(=O)c1ccccc1`, the “activity change, negative = viability loss” value was -5.45%.

Consider `O=C(O)c1ccc(CO)o1`, for which the “activity change, negative = viability loss” value was -28%.

In the case of `CNC(=O)N(c1ccccc1)c1ccccc1`, the “activity change, negative = viability loss” value is -9.33%.

On to `CC(=O)OCCC(C)C`, for which the “activity change, negative = viability loss” value is -8.89%.

Take `CCC(C)=O`: the “activity change, negative = viability loss” value is -7.08%.

In the case of `N#CCc1ccccc1[N+](=O)[O-]`, the “activity change, negative = viability loss” value was -6.56%.

`C=CCCCCCCC=C`: the “activity change, negative = viability loss” value is -4.4%.

As to `Cc1ccc(C)cc1`, the “activity change, negative = viability loss” value was -0.235%.

For `Cc1ccc2c(c1[N+](=O)[O-])C(=O)c1ccccc1C2=O`, the “activity change, negative = viability loss” value was -15.8%.

With `CCCCC(CC)COCC1CO1` (stereo not given), the “activity change, negative = viability loss” value was -5.01%.

For the compound `NS(=O)(=O)O`, the “activity change, negative = viability loss” value is -10.4%.

For the compound `Cc1ccc(Br)cc1`, the “activity change, negative = viability loss” value was 0.35%.

Take `COC(=O)CCCC(=O)OC`: the “activity change, negative = viability loss” value is 4.97%.

Regarding `C=CCCCCCC`, the “activity change, negative = viability loss” value was -10.2%.

In the case of `c1ccsc1`, the “activity change, negative = viability loss” value is -5.51%.

As to `COc1ccc(OC)cc1`, the “activity change, negative = viability loss” value was -2.67%.

For the compound `Cc1cccc(C)c1[N+](=O)[O-]`, the “activity change, negative = viability loss” value is -4.7%.

`O=[N+]([O-])c1c(Cl)cc(Cl)cc1Cl`: the “activity change, negative = viability loss” value was -14.3%.

For `Nc1cc([N+](=O)[O-])ccc1C(=O)O`, the “activity change, negative = viability loss” value is -3.07%.

On to `Cc1cc(C)c(N)cc1C`, for which the “activity change, negative = viability loss” value was 2.43%.

For the compound `Cc1ccc2nc(-c3ccc(N)cc3)sc2c1S(=O)(=O)O`, the “activity change, negative = viability loss” value was -5.95%.

The record behind these values is PubChem BioAssay (NCATS).
